Experiment [1] can be described thus: ATG_RORE_CIS: Attagene CIS-FACTORIAL HepG2 Assay for human RAR-related Orphan Receptor Element (RORE) (AID 2282959). To be noted: HepG2 Attagene cis-factorial RORE reporter, mRNA; actives raise or lower the signal. An outline of the steps: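 HepG2 cells carrying transiently transfected cis-regulated reporter units; RORE-driven reporter mRNA quantified 24 h post-dosing by RT-PCR, 6-FAM primer extension, HpaI digestion and capillary electrophoresis. Bidirectional fit versus DMSO.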

Experiment [2] deals with Transcription factor Sp1 (Homo sapiens) (UniProt P08047). Briefly: ATG_Sp1_CIS: Attagene CIS-FACTORIAL HepG2 Assay for human Specificity Protein 1 (Sp1) (AID 2282961). To be noted: HepG2 Sp1 cis-reporter transcription, actives raise or lower the signal. Summed up:
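HepG2 cells transiently transfected with multiplexed cis-regulated reporter constructs, chemical exposure 24 h. Reporter mRNA quantified by RT-PCR with capillary electrophoresis; bidirectional fit relative to DMSO.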

A short description of experiment [3]: ATG_SREBP_CIS: Attagene CIS-FACTORIAL HepG2 Assay for human Sterol Regulatory Element Binding (SREBP) (AID 2282962). To be noted: HepG2 Attagene cis-factorial SREBP reporter, mRNA; actives raise or lower the signal. Summed up: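 HepG2 cells transiently transfected with multiplexed cis-promoter reporter units sensing endogenous transcription factors; reporter mRNA measured 24 h after dosing by RT-PCR, 6-FAM labeling, HpaI digestion and capillary electrophoresis. Bidirectional fit versus DMSO.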

The target of experiment [4] is Signal transducer and activator of transcription 3 (Homo sapiens) (UniProt P40763). Briefly: ATG_STAT3_CIS: Attagene CIS-FACTORIAL HepG2 Assay for human Signal Transducer and Activator of Transcription 3 (STAT3) (AID 2282963). To be noted: HepG2, Attagene cis-factorial STAT3 reporter transcription; actives raise or lower the signal. Summed up:
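Transcript-level reporter assay. HepG2 transient MRTU transfection, 24 h exposure, fluorescence detection after RT-PCR and CE; DMSO baseline.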

A short description of experiment [5]: ATG_TA_CIS: Attagene CIS-FACTORIAL HepG2 Assay for human TA Basal Promoter (AID 2282964). To be noted: HepG2 Attagene CIS-factorial TA basal promoter reporter; actives raise or lower the signal. An outline of the steps: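 Fluorescence from labelled RT-PCR reporter fragments, separated by capillary electrophoresis, gives the signal. Cells: HepG2 transiently carrying multiple reporter units, 24 h chemical dosing. Gain or loss relative to DMSO.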

Experiment [6] can be described thus: ATG_TCF_b_cat_CIS: Attagene CIS-FACTORIAL HepG2 Assay for human T-Cell-Factor with beta-catenin (TCF/b-cat) (AID 2282965). As to conditions: HepG2 TCF/beta-catenin cis-reporter transcription, actives raise or lower the signal. An outline of the steps:
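Using capillary electrophoresis as the read-out, labelled reporter cDNA fragments from transiently transfected HepG2 were sized and quantified. Exposure lasted 24 hours; activity in either direction was referenced to DMSO.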

Experiment [7] in a line: ATG_TAL_CIS: Attagene CIS-FACTORIAL HepG2 Assay for human TAL Basal Promoter (AID 2282966).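 Note: background control endpoint measuring basal TAL promoter reporter mRNA not a specific factor.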 As to conditions: HepG2 Attagene cis-factorial TAL promoter reporter; actives raise or lower the signal. An outline of the steps:
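In this cell-based multiplex, HepG2 liver cells bearing cis-promoter reporter constructs are dosed for 24 hours. Total RNA is reverse-transcribed and amplified, labelled fragments are sized by capillary electrophoresis, and signal changes are fitted bidirectionally versus DMSO.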

A short description of experiment [8]: ATG_TGFb_CIS: Attagene CIS-FACTORIAL HepG2 Assay for human Transforming Growth Factor (TGF) (AID 2282967). To be noted: HepG2 Attagene CIS TGFb reporter, mRNA transcription; actives raise or lower the signal. An outline of the steps:
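Bidirectional fitting relative to DMSO gave the endpoint. Underlying data: reporter mRNA from HepG2 cells carrying transiently transfected cis-regulated reporter constructs, harvested 24 h after dosing and analyzed by RT-PCR and capillary electrophoresis.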

Experiment [9] addresses X-box-binding protein 1 (Homo sapiens) (UniProt P17861). Briefly: ATG_Xbp1_CIS: Attagene CIS-FACTORIAL HepG2 Assay for human X-box Binding Protein 1 (XBP1) (AID 2282972). To be noted: HepG2 XBP1 cis-element reporter, Attagene multiplex; actives raise or lower the signal. Summed up: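 HepG2 cells transiently transfected with multiple cis-element reporter units report endogenous TF activity; 24 h exposure, then reporter mRNA measured by RT-PCR, 6-FAM labelling, HpaI digestion and capillary electrophoresis. Bidirectional fitting versus DMSO.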

A short description of experiment [10]: ATG_M_19_TRANS: Attagene TRANS-FACTORIAL HepG2 Assay for M19 Transcription Factor (Internal Marker) (AID 2282974; active = hit-call score of the fitted dose curve at least 0.9, where 1 is the maximum). To be noted: HepG2 Attagene TRANS-FACTORIAL M19 internal marker reporter. An outline of the steps: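 HepG2 transiently transfected with GAL4-UAS multiplex reporter constructs, exposed 24 h; reporter RNA quantified by RT-PCR, 6-FAM labeling, HpaI digestion and capillary electrophoresis; internal background marker fitted upward versus DMSO.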

Experiment [11] concerns the target Estrogen-related receptor gamma (Homo sapiens) (UniProt P62508). Briefly: ATG_ERRg_TRANS: Attagene TRANS-FACTORIAL HepG2 Assay for human Estrogen-Related Receptor gamma (ERRg) (AID 2282977; active = hit-call score of the fitted dose curve at least 0.9, where 1 is the maximum;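 note: hits increase reporter signal over DMSO so potencies reflect activators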). As to conditions: HepG2 Attagene TRANS reporter, ERRg transactivation. Summed up:
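Transfect HepG2 with multiple GAL4-UAS reporter transcription units; dose chemicals 24 h; isolate RNA, reverse-transcribe with oligo(dT), PCR-amplify, label with 6-FAM, digest with HpaI; size fragments by capillary electrophoresis. DMSO serves as negative control.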

Experiment [12] addresses Glucocorticoid receptor (Homo sapiens) (UniProt P04150). Briefly: ATG_GR_TRANS: Attagene TRANS-FACTORIAL HepG2 Assay for human Glucocorticoid Receptor (GR) (AID 2282978; active = hit-call score of the fitted dose curve at least 0.9, where 1 is the maximum;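 note: activators score as hits since higher reporter transcript over DMSO is fitted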). As to conditions: HepG2 Attagene TRANS GR reporter, mRNA transcription. Summed up: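 HepG2 cells transiently transfected with GAL4-UAS reporter units and exogenous GR-Gal4 chimera, dosed 24 h. Reporter mRNA by RT-PCR, FAM labeling, HpaI digest and capillary electrophoresis; gain-of-signal fit versus DMSO.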

For experiment [13], the target named is Bile acid receptor (Homo sapiens) (UniProt Q96RI1). Briefly: ATG_FXR_TRANS: Attagene TRANS-FACTORIAL HepG2 Assay for Farnesoid X Receptor (FXR) (AID 2282979; active = hit-call score of the fitted dose curve at least 0.9, where 1 is the maximum;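 note: hits raise reporter mRNA above DMSO so AC50 marks FXR activation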). To be noted: HepG2 Attagene TRANS FXR-GAL4 reporter transcription. Summed up:
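Read-out: fluorescent reporter transcripts quantified by capillary electrophoresis after RT-PCR of total RNA. Source cells were HepG2 transiently carrying chimeric NR-GAL4 plus GAL4-UAS reporter units, dosed 24 h. Activity fitted upward relative to DMSO baseline.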

Experiment [14] is described as follows: ATG_Sox_CIS: Attagene CIS-FACTORIAL HepG2 Assay for human SRY-box transcription factor (SOX) (AID 2282960). To be noted: HepG2 Attagene cis-factorial SOX reporter, mRNA; actives raise or lower the signal. An outline of the steps: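 HepG2 cells transiently transfected with multiple cis-regulated reporter units, then dosed for 24 h. Reporter mRNA quantified by RT-PCR, fluorescent labelling, HpaI digestion and capillary electrophoresis; bidirectional fit versus DMSO.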

The nature of experiment [15]: ATG_VDRE_CIS: Attagene CIS-FACTORIAL HepG2 Assay for human Vitamin D Receptor Element (VDRE) (AID 2282968). As to conditions: HepG2 VDRE cis-reporter transcription, actives raise or lower the signal. Summed up: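 RT-PCR/CE readout of reporter mRNA; HepG2, transient transfection, 24 h dosing; DMSO baseline; bidirectional analysis.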
For experiment [16], the target named is Nuclear receptor subfamily 1 group I member 3 (Homo sapiens) (UniProt Q14994). Briefly: ATG_CAR_TRANS: Attagene TRANS-FACTORIAL HepG2 Assay for human Constitutive Androstane Receptor (CAR) (AID 2282969; active = hit-call score of the fitted dose curve at least 0.9, where 1 is the maximum;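 note: activators raise reporter mRNA above DMSO so AC50 marks induction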). To be noted: HepG2 Attagene TRANS-FACTORIAL CAR reporter. Summed up:
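HepG2 cells transiently transfected with multiplexed GAL4-UAS reporter units expressing chimeric NR-Gal4 proteins; compound exposure 24 h. Reporter mRNA measured by RT-PCR, 6-FAM labelling, HpaI digestion and capillary electrophoresis; gain-of-signal fitted against DMSO baseline.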

The nature of experiment [17]: ATG_GAL4_TRANS: Attagene TRANS-FACTORIAL HepG2 Assay for GAL4 (Internal Marker) (AID 2282976; active = hit-call score of the fitted dose curve at least 0.9, where 1 is the maximum). To be noted: HepG2 Attagene TRANS GAL4 internal marker reporter. Summed up: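 RT-PCR/capillary electrophoresis readout of reporter mRNA. HepG2, transient MRTU transfection (GAL4-UAS reporters), 24 h compound exposure. Background-control endpoint, positive direction vs DMSO baseline.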

In experiment [18] the target is Estrogen receptor (Homo sapiens) (UniProt P03372). Put plainly: ATG_ERa_TRANS: Attagene TRANS-FACTORIAL HepG2 Assay for human Estrogen Receptor alpha (ERa) (AID 2282970; active = hit-call score of the fitted dose curve at least 0.9, where 1 is the maximum). To be noted: HepG2 Attagene TRANS ERa GAL4 reporter, mRNA. Summed up:
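After 24 h of compound treatment, RNA from HepG2 cells bearing transfected GAL4-UAS reporter constructs is converted to cDNA, amplified and fluorescently labelled. Capillary electrophoresis resolves the ERa-linked reporter; DMSO serves as negative control.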

Molecules are shown by their SMILES. Values joined by “and” are separate entries in the source; they are usually repeats but may differ in a detail not shown here. Identical values can stand only once. Results filed as inconclusive are left out. The source holds several records for some structures; these can differ, active in one and inactive in another. Active and inactive are the calls of the source. Rule for the calls, unless noted: active = hit-call score of the fitted dose curve at least 0.9, where 1 is the maximum; inactive = score below 0.9.

Chain of Glucocorticoid receptor (Homo sapiens) (P04150 whole entry, looked up, the tested form may be a part): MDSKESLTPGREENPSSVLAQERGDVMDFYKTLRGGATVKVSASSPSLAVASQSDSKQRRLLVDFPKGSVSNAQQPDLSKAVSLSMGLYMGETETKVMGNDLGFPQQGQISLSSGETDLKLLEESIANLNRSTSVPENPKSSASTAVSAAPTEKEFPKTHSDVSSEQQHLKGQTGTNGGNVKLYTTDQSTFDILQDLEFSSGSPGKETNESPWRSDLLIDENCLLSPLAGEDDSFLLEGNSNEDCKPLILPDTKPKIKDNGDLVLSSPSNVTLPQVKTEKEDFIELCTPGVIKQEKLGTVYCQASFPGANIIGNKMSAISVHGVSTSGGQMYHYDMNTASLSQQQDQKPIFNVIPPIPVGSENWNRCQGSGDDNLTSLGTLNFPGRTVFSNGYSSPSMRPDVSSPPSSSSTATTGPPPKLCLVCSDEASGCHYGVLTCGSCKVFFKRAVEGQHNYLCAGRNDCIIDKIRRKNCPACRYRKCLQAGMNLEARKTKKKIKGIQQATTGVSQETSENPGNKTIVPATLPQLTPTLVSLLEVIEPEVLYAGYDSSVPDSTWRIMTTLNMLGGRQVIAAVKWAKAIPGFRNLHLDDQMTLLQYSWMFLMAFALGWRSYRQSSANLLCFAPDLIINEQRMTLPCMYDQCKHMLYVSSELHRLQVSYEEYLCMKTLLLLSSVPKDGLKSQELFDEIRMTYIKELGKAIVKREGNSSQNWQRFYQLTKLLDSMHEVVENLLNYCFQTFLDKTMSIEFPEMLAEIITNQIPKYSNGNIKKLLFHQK
Chain of Bile acid receptor (Homo sapiens) (Q96RI1 whole entry, looked up, the tested form may be a part): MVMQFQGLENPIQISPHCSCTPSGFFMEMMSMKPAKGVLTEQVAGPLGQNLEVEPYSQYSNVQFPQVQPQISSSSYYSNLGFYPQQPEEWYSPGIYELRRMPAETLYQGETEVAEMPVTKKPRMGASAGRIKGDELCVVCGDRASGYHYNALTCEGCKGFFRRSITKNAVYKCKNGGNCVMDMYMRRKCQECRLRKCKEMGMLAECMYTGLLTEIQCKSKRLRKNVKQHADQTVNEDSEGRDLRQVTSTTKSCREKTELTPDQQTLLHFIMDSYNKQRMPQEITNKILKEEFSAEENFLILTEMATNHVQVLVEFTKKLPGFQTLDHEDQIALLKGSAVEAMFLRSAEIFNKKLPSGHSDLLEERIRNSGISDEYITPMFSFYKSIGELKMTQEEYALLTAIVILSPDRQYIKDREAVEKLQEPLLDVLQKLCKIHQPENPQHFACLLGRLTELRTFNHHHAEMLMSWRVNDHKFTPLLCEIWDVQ
Chain of Transcription factor Sp1 (Homo sapiens) (P08047 whole entry, looked up): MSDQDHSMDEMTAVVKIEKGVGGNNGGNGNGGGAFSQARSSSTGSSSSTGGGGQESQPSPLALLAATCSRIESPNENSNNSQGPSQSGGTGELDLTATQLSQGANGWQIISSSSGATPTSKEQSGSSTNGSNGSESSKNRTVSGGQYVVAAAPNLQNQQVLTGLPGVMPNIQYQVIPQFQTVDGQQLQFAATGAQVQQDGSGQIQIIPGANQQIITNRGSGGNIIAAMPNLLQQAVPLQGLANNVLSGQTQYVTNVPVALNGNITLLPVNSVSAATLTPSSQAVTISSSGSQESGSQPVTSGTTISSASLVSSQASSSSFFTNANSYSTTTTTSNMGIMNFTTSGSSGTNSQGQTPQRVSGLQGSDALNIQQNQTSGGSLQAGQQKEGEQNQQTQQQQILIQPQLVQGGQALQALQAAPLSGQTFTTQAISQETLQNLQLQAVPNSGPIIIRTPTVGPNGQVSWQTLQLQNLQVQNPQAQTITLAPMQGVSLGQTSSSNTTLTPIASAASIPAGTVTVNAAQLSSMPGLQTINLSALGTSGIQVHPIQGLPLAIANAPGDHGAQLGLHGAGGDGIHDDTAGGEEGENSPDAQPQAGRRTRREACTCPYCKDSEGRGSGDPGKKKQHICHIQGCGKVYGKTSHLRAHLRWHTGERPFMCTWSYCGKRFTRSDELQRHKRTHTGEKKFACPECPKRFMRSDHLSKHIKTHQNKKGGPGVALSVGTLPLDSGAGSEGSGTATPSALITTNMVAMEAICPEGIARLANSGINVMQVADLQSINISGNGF
Chain of X-box-binding protein 1 (Homo sapiens) (P17861 whole entry, looked up): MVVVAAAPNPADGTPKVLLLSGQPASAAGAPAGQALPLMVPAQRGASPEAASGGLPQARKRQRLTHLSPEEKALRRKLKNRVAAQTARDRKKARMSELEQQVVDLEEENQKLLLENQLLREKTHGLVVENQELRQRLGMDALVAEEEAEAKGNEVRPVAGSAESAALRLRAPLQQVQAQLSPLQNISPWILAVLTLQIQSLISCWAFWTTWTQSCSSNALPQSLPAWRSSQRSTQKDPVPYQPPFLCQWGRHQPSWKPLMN
Chain of Signal transducer and activator of transcription 3 (Homo sapiens) (P40763 whole entry, looked up): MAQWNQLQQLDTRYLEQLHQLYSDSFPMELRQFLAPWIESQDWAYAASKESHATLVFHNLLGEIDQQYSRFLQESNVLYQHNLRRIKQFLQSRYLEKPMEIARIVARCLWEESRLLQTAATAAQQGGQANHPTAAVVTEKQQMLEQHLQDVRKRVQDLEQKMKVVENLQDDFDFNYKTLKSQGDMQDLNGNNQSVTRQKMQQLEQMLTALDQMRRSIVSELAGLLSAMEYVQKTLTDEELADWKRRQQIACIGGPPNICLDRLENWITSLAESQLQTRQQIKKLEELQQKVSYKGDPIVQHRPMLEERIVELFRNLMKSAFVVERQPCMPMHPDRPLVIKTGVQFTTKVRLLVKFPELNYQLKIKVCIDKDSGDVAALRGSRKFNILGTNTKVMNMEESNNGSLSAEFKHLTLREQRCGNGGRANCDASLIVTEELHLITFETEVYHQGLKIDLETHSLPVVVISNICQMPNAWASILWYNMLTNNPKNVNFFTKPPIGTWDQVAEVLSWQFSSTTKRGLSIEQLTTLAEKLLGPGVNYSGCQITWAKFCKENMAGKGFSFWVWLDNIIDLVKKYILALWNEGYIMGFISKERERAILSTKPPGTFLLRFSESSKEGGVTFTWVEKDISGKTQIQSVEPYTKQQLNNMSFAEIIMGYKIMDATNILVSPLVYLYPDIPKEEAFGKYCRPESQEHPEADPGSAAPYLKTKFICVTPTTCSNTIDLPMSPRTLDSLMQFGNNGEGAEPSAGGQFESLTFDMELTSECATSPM
Chain of Estrogen receptor (Homo sapiens) (P03372 whole entry, looked up, the tested form may be a part): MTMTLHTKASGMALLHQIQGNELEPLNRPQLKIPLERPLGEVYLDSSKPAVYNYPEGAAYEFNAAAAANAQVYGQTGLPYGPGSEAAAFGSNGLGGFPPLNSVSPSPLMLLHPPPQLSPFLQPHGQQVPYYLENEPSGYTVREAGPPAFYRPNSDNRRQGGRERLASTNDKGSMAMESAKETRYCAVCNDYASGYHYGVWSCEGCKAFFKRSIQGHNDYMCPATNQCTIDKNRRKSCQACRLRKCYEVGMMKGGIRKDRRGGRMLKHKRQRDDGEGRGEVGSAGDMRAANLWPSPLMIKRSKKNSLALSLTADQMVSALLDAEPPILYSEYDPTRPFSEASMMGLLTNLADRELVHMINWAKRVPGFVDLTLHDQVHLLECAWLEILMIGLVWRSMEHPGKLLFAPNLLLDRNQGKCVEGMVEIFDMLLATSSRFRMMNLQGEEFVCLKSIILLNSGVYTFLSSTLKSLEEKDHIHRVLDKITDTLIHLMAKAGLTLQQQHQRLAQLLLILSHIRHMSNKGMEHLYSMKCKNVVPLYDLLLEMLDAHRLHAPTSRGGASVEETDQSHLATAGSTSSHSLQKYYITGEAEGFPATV
Chain of Nuclear receptor subfamily 1 group I member 3 (Homo sapiens) (Q14994 whole entry, looked up, the tested form may be a part): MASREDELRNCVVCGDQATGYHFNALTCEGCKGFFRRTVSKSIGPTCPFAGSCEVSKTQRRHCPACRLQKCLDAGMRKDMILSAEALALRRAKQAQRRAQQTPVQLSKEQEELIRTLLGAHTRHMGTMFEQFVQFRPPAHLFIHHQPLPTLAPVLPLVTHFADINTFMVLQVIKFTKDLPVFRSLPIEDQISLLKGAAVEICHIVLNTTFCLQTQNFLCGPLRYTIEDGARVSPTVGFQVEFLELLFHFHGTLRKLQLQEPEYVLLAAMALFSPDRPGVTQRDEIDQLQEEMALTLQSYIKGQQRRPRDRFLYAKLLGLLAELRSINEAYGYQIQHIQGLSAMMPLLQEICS
Chain of Estrogen-related receptor gamma (Homo sapiens) (P62508 whole entry, looked up, the tested form may be a part): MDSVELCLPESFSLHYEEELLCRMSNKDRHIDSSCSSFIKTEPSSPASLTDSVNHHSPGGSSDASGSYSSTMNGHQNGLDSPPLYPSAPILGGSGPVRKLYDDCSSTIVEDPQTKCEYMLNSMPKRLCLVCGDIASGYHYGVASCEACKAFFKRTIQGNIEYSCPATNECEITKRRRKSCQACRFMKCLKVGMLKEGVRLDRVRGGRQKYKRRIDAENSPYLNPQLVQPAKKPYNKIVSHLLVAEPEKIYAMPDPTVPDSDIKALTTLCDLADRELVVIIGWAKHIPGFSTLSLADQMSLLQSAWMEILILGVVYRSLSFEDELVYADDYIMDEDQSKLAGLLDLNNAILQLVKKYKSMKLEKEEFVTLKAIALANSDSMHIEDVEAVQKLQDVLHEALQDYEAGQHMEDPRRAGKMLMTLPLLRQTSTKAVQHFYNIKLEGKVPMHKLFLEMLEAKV

Regarding `Cc1cc(C(F)(C(F)(F)F)C(F)(F)F)ccc1NC(=O)c1cccc(I)c1C(=O)NC(C)(C)CS(C)(=O)=O`, the molecule was classed as inactive in [1], in [2], in experiment [3], in experiment [4], in experiment [5] and in [6]. The call in experiment [7], in experiment [8], in experiment [9], in experiment [10], in [11] and in experiment [12] was inactive. Moreover, the molecule was called inactive in experiment [13].
With `CCOC(=O)Cc1ccccc1`, the molecule was classed as inactive in experiment [14], in experiment [2], in [3], in [4], in [5] and in [6]. For the same molecule, the outcome in experiment [7], in experiment [8], in experiment [15], in experiment [16], in experiment [9] and in experiment [10] was inactive. Further, the result in experiment [17] and in [13] was inactive.
As to `CCC(C)(C#N)N=NC(C)(C#N)CC` (stereo not given), the result in [1], in [2], in experiment [3], in [4], in experiment [5] and in experiment [6] was inactive. In addition, the molecule was classed as inactive in experiment [7], in [8], in [16], in experiment [18], in experiment [9] and in experiment [10]. Moreover, the outcome in [17] and in experiment [11] was inactive.
Turning to `O=c1oc2ccccc2c(O)c1C(CC(O)c1ccc(-c2ccc(Br)cc2)cc1)c1ccccc1` (stereo not given), the molecule was called inactive in [14], in [2], in experiment [3], in [4], in experiment [5] and in [7]. The molecule was called inactive in [8], in experiment [18], in experiment [9], in experiment [17] and in [13]. Moreover, the AC50 (usually the midpoint of the concentration-response curve, whichever way the signal moves) was 14.4 µM (active) in experiment [2]; 8.18 µM (active) in experiment [3]; 13.7 µM (active) in experiment [5]; 21.1 µM (active) and 11.5 µM (active) in experiment [6]; 41.7 µM (active) in [7]; 22.4 µM (active) and 8.54 µM (active) in [15]. The figures for the AC50 in experiment [9] and in [12] were 41.7 µM (active) and 173 µM (active), respectively.
Turning to `Cc1cccc(N=Nc2ccc(N(C)C)cc2)c1`, the molecule was classed as inactive in experiment [1], in experiment [2], in [3], in experiment [4], in [5] and in [6]. Moreover, the molecule was called inactive in experiment [7], in [8], in experiment [16], in experiment [9] and in experiment [11].
`O=[N+]([O-])c1ccc(Nc2ccccc2)cc1`: the result in [1], in experiment [2], in [3], in [4], in [5] and in experiment [6] was inactive. The molecule was classed as inactive in experiment [7], in experiment [8], in [18], in [9], in [11] and in [12]. Besides, the result in [13] was inactive.
On to `CCC[CH2][Sn]([Cl])([Cl])[CH2]CCC`, for which the half-maximal activity concentration (AC50) in experiment [14] was 1.61 µM (active); in [2], 0.966 µM (active); in experiment [3], 0.811 µM (active); in experiment [6], 1.82 µM (active); in experiment [15], 1.24 µM (active); in experiment [18] it was 1.86 µM (active). The AC50 in experiment [9] was 1.2 µM (active). Further, the molecule was called inactive in experiment [4], in experiment [5], in experiment [7], in [8] and in experiment [13].
With `Cc1ccc2nc3sc(=O)sc3nc2c1`, the AC50 in experiment [14] was 6.58 µM (active); in [5], 43.9 µM (active); in experiment [15], 14.3 µM (active); in experiment [9], 6.96 µM (active). For the same molecule, the molecule was called inactive in experiment [2], in experiment [3], in experiment [4], in experiment [6], in experiment [7] and in experiment [8]. Moreover, the outcome in experiment [16], in experiment [18], in experiment [12] and in experiment [13] was inactive.
Take `CC1(C)[C@H](/C=C2\CCSC2=O)[C@@H]1C(=O)OCc1coc(Cc2ccccc2)c1`: the AC50 in [1] was 24.8 µM (active); in experiment [5], 30.5 µM (active). Besides, the molecule was called inactive in experiment [2], in [3], in experiment [4], in experiment [6], in [7] and in experiment [8]. The outcome in [16] and in [9] was inactive.

(Values after PubChem BioAssay (EPA / NIEHS).)
